TRHR agonist = agonists of human TRH receptor; hit rate 0.18% among 360,000; TRHR cells, calcium flux fluo-8, FDSS agonist mode; AID 493084; activation, % at 2 µM; note: 0% is about no effect
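Read-out: compound-evoked intracellular calcium rise in TRHR cells, fluo-8 dye, kinetic FDSS fluorescence at 1 s/cycle following a 10-cycle baseline. Cells cultured overnight before dye loading (30 min–1.5 h, RT).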
D1 agonist = activates the human D1 dopamine receptor; HEK293 T-REx D1 cells, calcium flux, agonist mode; activation, % at 2 µM; hit rate 1% among 360,000; note: 0% is about no effect
Target sequence (P21728 whole entry, looked up): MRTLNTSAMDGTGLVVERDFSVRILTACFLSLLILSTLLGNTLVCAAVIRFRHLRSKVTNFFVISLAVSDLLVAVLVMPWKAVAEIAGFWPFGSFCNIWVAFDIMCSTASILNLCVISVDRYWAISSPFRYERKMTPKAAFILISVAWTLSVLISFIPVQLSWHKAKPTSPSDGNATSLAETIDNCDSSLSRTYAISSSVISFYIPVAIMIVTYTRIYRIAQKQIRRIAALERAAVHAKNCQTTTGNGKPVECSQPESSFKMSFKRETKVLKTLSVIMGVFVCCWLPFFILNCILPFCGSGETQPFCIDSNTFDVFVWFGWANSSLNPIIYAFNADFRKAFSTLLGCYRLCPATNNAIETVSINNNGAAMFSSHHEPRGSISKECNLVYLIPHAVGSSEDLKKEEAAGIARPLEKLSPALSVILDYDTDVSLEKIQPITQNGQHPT
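Tetracycline-induced HEK293 TREx D1 cells, force-coupled to calcium signalling, were dye-loaded with a no-wash calcium kit. Compound was pin-added after a 10 s baseline. Fluorescence was read kinetically at 1 cycle/s for 180 s, with calcium rises flagged as agonism.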
TRHR PAM = allosterically enhances the human TRH receptor. hit rate 0.66% among 360,000. P34981. AID 493056. enhancement, % at 2 µM. TRHR cells, fluo-8 calcium fluorescence, EC20 TRH enhancement; in the data active = enhancement above about 30%; note: 0% is about no effect
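TRHR-expressing cells loaded with fluo-8 calcium dye were read kinetically (ex 480/em 530) during compound addition, then stimulated with an EC20 of TRH (10 nM final). Enhancement of the Gq-mediated intracellular calcium response was scored.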
D1 PAM = human D1 dopamine receptor positive modulation; P21728; HEK293 TREx D1 cells, calcium flux, dopamine EC20 potentiation; potentiation, % at 10 µM; hit rate 0.036% among 360,000; AID 504651; in the data active = potentiation above about 30%; note: 0% is about no effect
D1 antag = human D1 dopamine receptor antagonism; HEK293 TREx D1 cells, calcium flux, dopamine EC80; stronger effect = lower value; hit rate 3.2% among 360,000; activity change, negative = inhibition, % at 10 µM; P21728; AID 504652; in the data active = activity change below about -30%; note: % is set by controls: 0 for no effect and ±100 for the full control effect
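Inducible Hek293 Trex D1 cells (tetracycline, overnight, 30 C). Calcium dye 30–90 min RT. Antagonist mode: EC80 dopamine added after 180 s compound read.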
The depositor's hits bear a star; . = not tested or not shown; ! = repeats disagree. In the library only some 4.6% were active in any assay of this set; here they are far more common. Cut-off read from the data, not from the text of the source, unless noted: active = activation above about 30%; inactive = the rest.

SMILES | TRHR agonist | D1 agonist | TRHR PAM | D1 PAM | D1 antag
CCN(CC)C(=O)Cn1c(=O)n(Cc2ccc(C(=O)NCc3ccccc3Cl)cc2)c(=O)c2ccccc21 | -1 | 4 | 0 | -3 | -15
Cc1ccc(Cn2nnc3c(=O)n(CC(=O)OCc4ccccc4)cnc32)cc1 | 0 | 4 | 5 | -7 | -33*
CN(CCc1cn[nH]c1)C(=O)CC1C(=O)NCCN1Cc1ccccc1C(F)(F)F (configuration not stated) | 0 | 3 | -3 | 0 | -40*
COc1cccc(-c2nc3c(C#N)c[nH]n3c2NC2CCCCC2)c1 | 0 | 3 | -10 | -2 | -37*
O=C(NCc1ccco1)c1ccc2c(c1)C(=O)c1ccccc1-2 | 0 | 2 | 2 | -4 | -31*
CC(C)N1CCN(Cc2ccncc2)CC1CCO (configuration not stated) | 1 | 3 | -6 | -4 | 4
Cc1c(NC(=S)N/N=C/c2ccc(N(C)C)cc2)c(=O)n(-c2ccccc2)n1C | 0 | -1 | -1 | 6 | 5
Cc1ccc(O)c(-c2[nH]ncc2C(=O)c2ccc(Cl)cc2)c1 | 1 | 12 | 8 | -8 | -34*
CCOC(=O)c1[nH]c2ccc(C)cc2c1NC(=O)CN1CCCCC1 | 0 | -1 | -4 | 0 | -10
Cc1ccc(-c2nc(Nc3cccc(O)c3)c3ccccc3n2)cc1 | 3 | 7 | 7 | -14 | -30*
O=C(N/N=C/c1ccc(OC(=O)c2ccccc2Cl)cc1)c1ccccn1 | 0 | 1 | 31* | 3 | -15
N#CC1=C(N)SC(N)=C(C#N)C1Cc1ccccc1 | 4 | 10 | 22 | -5 | 11
CC(=O)N(Cc1cccnc1)c1nc2c(C)cc(C)cc2s1 | 0 | 5 | 3 | -2 | .
CCOc1ccccc1C1CC(=O)Nc2cc3c(cc21)OCO3 (configuration not stated) | 0 | 5 | 5 | 1 | -8
C=CCNc1ncnc2c1cnn2-c1ccc(C)cc1C | -1 | -1 | 11 | 4 | 17
COc1ccc(-n2nc(C(=O)Nc3ccc(C)cn3)c3c4ccccc4n(C)c3c2=O)cc1 | 1 | -2 | 1 | 3 | 6
COc1ccc(Cc2nnc(NC(=O)CSc3ccc(Cl)cc3)s2)cc1OC | 3 | 98* | 29 | 2 | 64
CCC(=O)NC(/C=C/c1ccccc1)c1cc([N+](=O)[O-])c2cccnc2c1O (configuration not stated) | 0 | 2 | 32* | -6 | -2
Cc1c(C(=O)N2CCCC2)sc(NC(=O)c2ccc(Cl)cc2)c1C#N | 1 | 0 | -27 | -8 | -64*
Cc1ccc(-c2nc3ccccc3[nH]2)s1 | -1 | 2 | 35* | 1 | 1
CCOC(=O)c1sc2cc([N+](=O)[O-])cc(SCC(C)C)c2c1N | 14 | 55* | -1 | -4 | 18
CC(C)c1c(C(=O)N/N=C/c2ccsc2)nnn1-c1nonc1N | 2 | 39* | 18 | 19 | 28
CCOc1ccc(S(=O)(=O)N(C)CC(=O)NCc2ccccn2)cc1Cl | -1 | 3 | -9 | -7 | -1
CCC(Sc1nc2cc(OC)c(OC)cc2c(=O)n1CCc1ccc(OC)c(OC)c1)C(=O)NCCOC (configuration not stated) | 0 | 0 | -3 | -7 | -30*
CSCCC(NC(=O)COc1ccccc1)C(=O)N(C)Cc1cccc(F)c1 (configuration not stated) | 0 | 2 | -3 | 0 | 38
SMILES | TRHR agonist | D1 agonist | TRHR PAM | D1 PAM | D1 antag
COc1ccc(NC(=O)CCS(=O)(=O)c2ccc3nc(C)sc3c2)cc1OC | 0 | 2 | -5 | -2 | -13
O=C(O)c1c(Cl)c(Cl)c(Cl)c(Cl)c1C(=O)N1CCOCC1 | 1 | 4 | 0 | -3 | -35*
CC(OC(=O)c1ccc2c(=O)n3c(nc2c1)CCCCC3)C(=O)Nc1ccc(Cl)cn1 (configuration not stated) | -1 | 0 | -6 | -3 | -2
C/C(=N\NC(=O)c1ccncc1)c1cc2ccccc2oc1=O | 0 | 4 | -1 | 2 | -34*
Cc1nn(C)c(C)c1S(=O)(=O)N1CCCC(C(=O)N2CCN(c3ccc(Cl)cc3)CC2)C1 (configuration not stated) | 0 | 0 | 8 | 2 | -7
Cc1ccc(CNC(=O)c2ccc3c(c2)N(Cc2cccc(Cl)c2)C(=O)CS3)cc1 | 1 | 7 | -4 | -2 | -21
CCOC(=O)/C(C#N)=C\c1ccc(N2CCN(C/C=C/c3ccccc3)CC2)cc1 | 12 | 109* | 0 | -9 | -22
CNS(=O)(=O)c1cn(CC(=O)N2CCN(c3cc(C)ccc3C)CC2)cc1S(=O)(=O)NC | 0 | 4 | -4 | -2 | -20
CCCCc1n[nH]c2c1/C(=N/O)CC(C)(C)C2 | 0 | 1 | 0 | -8 | -8
CN1CCN2c3ncccc3Cc3ccccc3[C@@H]2C1 | 0 | 4 | 17 | -11 | -32*
COC(=O)[C@@H](Cc1c[nH]c2ccccc12)NC(=O)c1ccc2c(c1)OCO2 | -1 | 4 | 6 | -11 | -2
CNc1c(NS(=O)(=O)c2ccc(Cl)s2)c(=O)oc2ccccc12 | 1 | 3 | -7 | -6 | 12
Cc1c(NC(=O)/C(C#N)=C/c2ccc(-c3cc(Cl)ccc3Cl)o2)c(=O)n(-c2ccccc2)n1C | 0 | 3 | 34* | -9 | -17
CCS(=O)(=O)N1CCCc2cc(C(=O)Nc3cc([N+](=O)[O-])ccc3C)ccc21 | 0 | -1 | 0 | -2 | 3
COCCOC(=O)c1[nH]c2c(c1C)C(=O)CC(c1ccc(F)cc1)C2 (configuration not stated) | 0 | 64* | -3 | -6 | -7
O=C(Nc1cccnc1)c1ccc(COc2cc(Cl)ccc2Cl)o1 | 0 | 12 | -2 | -5 | -7
COc1ccc(OC)c(CCNC(=O)c2cc3c(=O)n(C)c4ccccc4c3n2C)c1 | 0 | 2 | 0 | 4 | 5
CCc1ccccc1NC(=O)c1cc(S(=O)(=O)N2CCc3ccccc32)cn1C | 0 | 3 | -3 | -5 | -10
CNc1nc(Oc2ccc(=O)n(C)n2)nc(N2CCOCC2)n1 | 1 | 2 | 7 | -10 | -31*!
CCn1cc(C(=O)NCc2ccc(C)cc2)c(=O)c2cc(S(=O)(=O)N3CCCCCC3)ccc21 | 0 | -1 | 0 | -2 | -13
Oc1c(C(c2ccc(Cl)cc2)N2CCC3(CC2)OCCO3)sc2nc(-c3ccco3)nn12 (configuration not stated) | 0 | -3 | -6 | 2 | .

Screening data deposited in PubChem by National Center for Advancing Translational Sciences (NCATS).
